# A selection: hits, their analogues and other compounds. The true share with any hit is near 10%.
# HP1b binding inh – inhibitors of HP1-beta chromodomain binding to methylated histone tails; AlphaScreen HP1-beta / biotin-H3K9me3 peptide binding; Potency, µM (highest dose often 114 µM), without a hit: at the top dose activity change, negative = inhibition, hits mostly inhibitors; 0.56% of 390,000 active; P83916; note: potency is the fitted concentration of half-maximal effect; nearly all actives have a fitted effect of over 70% in size
#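 Compound inhibition of the preformed complex between 50 nM HP1-beta and 50 nM biotinylated H3K9me3 peptide was read by AlphaScreen. Buffer was PBS pH 7.4 with 0.01% Tween-20. Incubations ran 30 min at room temperature, with 10 ug/mL donor/acceptor beads.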
# JMJD2A Tudor inh – inhibitors of human JMJD2A Tudor domain; AID 504339; 4.4% of 390,000 active; AlphaScreen JMJD2A-Tudor / H3K4me3 peptide binding; Potency, µM (titrated, usually from 114 µM), for the others: at the top dose activity change, negative = inhibition, hits mostly inhibitors; note: potency is the fitted concentration of half-maximal effect; % is set by controls: 0 for no effect and ±100 for the full control effect; nearly all actives have a fitted effect of over 50% in size
# Target sequence (O75164 whole entry, looked up, the tested form may be a part): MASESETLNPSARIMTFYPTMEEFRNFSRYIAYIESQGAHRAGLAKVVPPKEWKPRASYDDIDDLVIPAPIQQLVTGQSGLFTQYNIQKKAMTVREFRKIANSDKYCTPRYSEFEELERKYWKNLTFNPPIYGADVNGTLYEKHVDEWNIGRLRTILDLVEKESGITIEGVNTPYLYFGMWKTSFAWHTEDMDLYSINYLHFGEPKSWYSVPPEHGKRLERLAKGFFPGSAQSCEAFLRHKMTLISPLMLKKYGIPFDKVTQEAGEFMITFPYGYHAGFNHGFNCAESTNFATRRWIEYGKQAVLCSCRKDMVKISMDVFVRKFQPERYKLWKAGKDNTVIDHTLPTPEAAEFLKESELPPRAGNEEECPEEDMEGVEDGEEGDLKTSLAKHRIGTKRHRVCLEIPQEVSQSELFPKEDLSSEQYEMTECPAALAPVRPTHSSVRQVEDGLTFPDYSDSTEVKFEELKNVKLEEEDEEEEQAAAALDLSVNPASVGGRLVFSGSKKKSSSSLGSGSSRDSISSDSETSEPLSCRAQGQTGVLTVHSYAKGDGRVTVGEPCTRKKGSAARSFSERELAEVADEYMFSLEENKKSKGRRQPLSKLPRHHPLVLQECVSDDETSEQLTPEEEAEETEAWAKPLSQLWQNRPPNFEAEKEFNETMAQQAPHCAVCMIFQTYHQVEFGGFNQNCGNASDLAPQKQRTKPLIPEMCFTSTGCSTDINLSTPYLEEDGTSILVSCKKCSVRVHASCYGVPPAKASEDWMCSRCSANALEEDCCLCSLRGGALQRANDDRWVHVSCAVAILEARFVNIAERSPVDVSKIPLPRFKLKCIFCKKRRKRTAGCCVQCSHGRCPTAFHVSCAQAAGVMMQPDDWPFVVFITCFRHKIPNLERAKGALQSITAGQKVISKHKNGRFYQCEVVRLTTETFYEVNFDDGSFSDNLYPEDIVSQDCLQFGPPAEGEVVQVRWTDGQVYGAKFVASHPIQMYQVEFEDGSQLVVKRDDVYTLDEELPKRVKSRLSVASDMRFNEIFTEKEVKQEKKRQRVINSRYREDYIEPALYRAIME
# BAZ2B block – BAZ2B (human) inhibition; AlphaScreen BAZ2B-H3K14Ac peptide displacement; Potency, µM (top dose mostly 114 µM), for the others: at the highest dose activity change, negative = inhibition, actives largely listed as inhibitors; 4.4% of 360,000 active; AID 504333; note: potency is the fitted concentration of half-maximal effect; % is set by controls: 0 for no effect and ±100 for the full control effect; nearly all actives have a fitted effect of over 60% in size
#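 Inhibition is scored as reduced AlphaScreen emission. The BAZ2B/b-H3(5-23)K14Ac complex (50 nM each) in PBS pH 7.4, 0.01% Tween-20 meets compound (up to 110 uM) for 30 min at RT before bead addition.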
# G9a inh – blocks human histone lysine methyltransferase G9a; Q96KQ7; G9a H3K9 monomethylation, AlphaScreen, 2 h; Potency, µM (titrated, usually from 102 µM), for the others: at the highest dose activity, negative = inhibition, hits mostly inhibitors; 8.8% of 350,000 active; AID 504332; note: potency is the fitted concentration of half-maximal effect; % is set by controls: 0 for no effect and ±100 for the full control effect; nearly all actives have a fitted effect of over 75% in size
#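 Chemiluminescent proximity detection of H3K9 monomethylation, read after 10 min bead incubation in the dark. Reaction: 20 nM G9a, 500 nM biotin-H3K9 peptide, 20 uM SAM cofactor, 2 h, room temperature, following 15 min enzyme-compound preincubation.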
# Six1-Eya2 blk – blocks human Six1 binding to Eya2. AlphaScreen GST-Six1/His-Eya2 binding, biochemical; stronger effect = lower value. activity change, % (test concentration not listed). 0.56% of 360,000 active. Q15475+O00167; in the data active = activity change below about -65%; inconclusive = mostly about -30% to -63%; note: % is set by controls: 0 for no effect and ±100 for the full control effect
#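 Six1/Eya2 binding was read as AlphaScreen signal after compounds were pinned into GST-Six1 plus His-tagged Eya2 (5X stock 250/500 nM) in pH 8.0 Tris/NaCl/TCEP buffer, beads added, then incubated 1 h, 37 C, dark.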
# CtBP-E1A inh – blocks the CtBP interaction with E1A; 0.49% of 340,000 active; activity change, % (no concentration beside the values); AID 651724; AlphaScreen GST-E1A/His-CtBP binding, 1536-well; stronger effect = lower value; in the data active = activity change below about -65%; inconclusive = mostly about -30% to -63%; note: % is set by controls: 0 for no effect and ±100 for the full control effect
#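 Homogeneous bead-based format: GST-tagged E1A captured on glutathione donor beads, His-tagged CtBP on nickel acceptor beads; compounds precede bead addition by 2 h at 37 °C.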
# The depositor's hits bear a star; u = inconclusive; x = not tested or not shown; [ ] = remark or other dose. Unless noted, calls come from the whole dose curve; as a rule, active = well fitted inhibition curve with a large enough effect; inconclusive = small, poorly fitted or top-dose-only effect; inactive = no such curve, though single readings can be large or run the other way.
SMILES,HP1b binding inh,JMJD2A Tudor inh,BAZ2B block,G9a inh,Six1-Eya2 blk,CtBP-E1A inh
O=C(CNC(=O)C1COc2ccccc2O1)N/N=C\c1ccccc1Cl (stereo unspecified),8%[57 µM],-21%,-27%,5%,6,5
CCCCCC(=O)NNC(=S)NC(=O)c1cccc([N+](=O)[O-])c1,-18%,35µM*,-33%,7.9µM*,-3,-1
O=C1c2ccccc2C(Nc2ccc3c(c2)OCO3)N1Cc1ccc2c(c1)OCO2 (stereo unspecified),u,45µM*,20µM*,40µM*,u,-10
CNc1ccccc1C(=O)OCC(=O)N(CCOC)c1c(N)n(CC(C)C)c(=O)[nH]c1=O,29%,-3%,-3%,-1%,-3,9
CCCCn1c(SCC(=O)N2CCN(c3ccccc3)CC2)nc2ccsc2c1=O,29%,-35%,-31%,40µM*,-8,25
CCOc1cc(CNCCSc2nnnn2C)ccc1OCc1ccc(Cl)cc1Cl,23%,-14%,-9%,u,x,x
COc1cc2sc(-c3ccccc3OC)c(-c3ccc(OCCN4CCOCC4)cc3)c2cc1OC,u,32µM*,x,x,u,-25
Cc1cccc(NC2SC(=O)NC2=O)c1 (stereo unspecified),0%,u,u,50µM*,7,10
COc1ccccc1OCC(=O)Nc1ccc(C(=O)Nc2ccccc2C(=O)O)cc1,x,x,x,x,u,2
Cc1c(C(=O)Nc2cc(F)ccc2F)sc2nc(-c3ccc(F)cc3)cn12,22%[57 µM],-17%,8%,27%[59 µM],x,x
Cc1ccc(-n2c(-c3cnccn3)n[nH]c2=S)c(Br)c1,44%,16µM*,-30%,18µM*,3,8
CC1(c2nnc(-c3cccc(Cl)c3)o2)CC(c2ccc(Br)cc2)=NO1 (stereo unspecified),69%,17%,x,x,12,6
COc1cc(/C=C2/C(=O)NN(c3ccc(Cl)cc3)C2=O)cc(OC)c1O,u,50µM*,35µM*,u,-2,x
COc1ccc(OC)c(NC(=O)c2csnn2)c1,-12%,u,u,14µM*,x,x
COc1ccc(C(=O)NCC(=O)OCC(=O)c2cc(OC)c(OC)c(OC)c2)cc1OC,31%,8%,11%,50µM*,-8,-1
CC(=O)Nc1n[nH]c(S(=O)(=O)Cc2ccc(Cl)cc2Cl)n1,-4%,50µM*,u,45µM*,6,-1
CCOC(=O)COc1ccc(CC)cc1C(=O)c1ccn2nc(-c3ccccc3)cc2n1,37%,-2%,-14%,13%[59 µM],x,x
C=C1C(c2ccc(C)cc2)=CCc2cc(C)cc(C)c21,x,x,x,29%[59 µM],x,x
O=C(NCCCn1ccnc1)C(=O)NCC1OCCN1S(=O)(=O)c1ccc2c(c1)OCCO2 (stereo unspecified),1%,u,40µM*,x,-24,-12
COC(=O)c1ccccc1S(=O)(=O)N(CCCN1CCOCC1)Cc1cccs1,u,7.9µM*,50µM*,7.9µM*,5,0
Cc1cccc(NC(=O)CSc2nnc(-c3ccncc3)n2CC2CCCO2)c1 (stereo unspecified),14%,-4%,-1%,13%[59 µM],1,19
CN(C)c1ccc(CNC(=O)C2CCN(S(=O)(=O)c3ccc4c(ccn4C)c3)CC2)cc1,10%[57 µM],u,u,u,x,x
Cc1cc(-c2cccs2)n[nH]1,20%,1%,7%,10%[12.7 µM],14,4
CC(=O)Nc1cc(NC(C)=O)ncn1,29%[57 µM],3%,1%,12%,-4,5
COc1cccc(CN2CCN(Cc3ccco3)CC2)c1,u,7.9µM*,50µM*,10µM*,-6,-1
CC(C)CC(c1nnnn1C(C)C)N1CCN(C(=O)c2ccco2)CC1 (stereo unspecified),11%,-20%,-25%,-15%[0.501 µM],5,4
CCc1ccccc1NC(=S)N1CCNC(=O)C1CC(=O)OC (stereo unspecified),-1%,45µM*,-14%,-20%,6,3
CCn1c2ccccc2c2n[nH]c(=S)nc21,8%,-19%,-24%,7.9µM*,u,x
Cc1nn(-c2ccccc2)c(C)c1C1C(C#N)=C(N)Oc2n[nH]c(C)c21 (stereo unspecified),31%,-6%,-20%,u,0,10

# From PubChem BioAssay
